Source: PubChem BioAssay
GSH fluor: GSH bead compound fluorescence profile. AID 1776. hit rate 0.25% among 190,000. GSH beads flow cytometry, compound fluorescence 488/530 nm; stronger effect = higher value. fluorescence (KMESF) at 10 µM; in the data active means fluorescence above about 89;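 further: glutathione beads carrying GST-tagged Bcl family fusion proteins plus one bare bead set; values are compound well signal with DMSO vehicle wells as background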
RGS16-Gao HTS: RGS16-Galphao interaction regulator (human). O15492+P09471. bead-based flow cytometry RGS16-Galphao binding, fluorescence; actives lie on both sides. binding response (% of control), % at 10 µM. hit rate 0.38% among 220,000;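 further: Galphao activated by GDP with aluminum fluoride before binding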
Target sequence (O15492 whole entry, looked up): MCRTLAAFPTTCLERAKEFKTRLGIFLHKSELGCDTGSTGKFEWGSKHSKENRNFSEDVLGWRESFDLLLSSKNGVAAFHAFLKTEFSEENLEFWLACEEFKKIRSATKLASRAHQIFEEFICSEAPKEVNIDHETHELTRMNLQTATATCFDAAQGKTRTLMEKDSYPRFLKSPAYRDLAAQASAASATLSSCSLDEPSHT
Target sequence (P09471 whole entry, looked up): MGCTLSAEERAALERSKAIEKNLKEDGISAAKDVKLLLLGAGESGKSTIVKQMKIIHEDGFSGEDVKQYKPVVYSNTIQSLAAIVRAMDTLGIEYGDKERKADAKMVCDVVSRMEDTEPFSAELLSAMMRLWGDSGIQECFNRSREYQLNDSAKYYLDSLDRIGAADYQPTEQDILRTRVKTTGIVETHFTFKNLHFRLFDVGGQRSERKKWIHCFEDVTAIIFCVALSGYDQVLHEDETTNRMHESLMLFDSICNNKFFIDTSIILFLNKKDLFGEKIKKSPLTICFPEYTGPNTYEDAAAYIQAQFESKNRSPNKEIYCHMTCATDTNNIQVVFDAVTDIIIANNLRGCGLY
RGS4-Gao reg: modulates binding of RGS4 to human Galphao; Multiplexed bead flow cytometry; actives lie on both sides; P09471; AID 1415; hit rate 0.33% among 220,000; binding response (% of control), % at 10 µM; in the data active means binding response below about 49% or above about 150%; inactive means in between;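 further: fluorescent Galphao activated with aluminum fluoride binding bead-coupled RGS4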
Target sequence (P09471 whole entry, looked up): as above
Avidin fluor: compound fluoresces at 488/530 nm on avidin beads. fluorescence (KMESF) at 10 µM. compound fluorescence 488/530 nm, flow cytometry; stronger effect = higher value. hit rate 0.38% among 220,000; in the data active means fluorescence above about 47
RGS7-Gao reg: human RGS7-Galphao interaction regulation. P09471. AID 1439. binding response (% of control), % at 10 µM. hit rate 0.35% among 220,000. Multiplexed bead flow cytometry, RGS7-Galphao binding; actives lie on both sides; in the data active means binding response below about 49% or above about 150%; inconclusive means no clear call, values can overlap the other calls; inactive means in between;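 further: fluorescent Galphao held in activated GDP-AlF4 state binding bead-coupled RGS7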
RGS8-Gao: regulators of human RGS8-Galphao interaction | multiplexed bead flow cytometry, RGS8-Galphao binding; actives lie on both sides | hit rate 0.34% among 220,000 | P09471 | response (percent of control binding), % at 10 µM; in the data active means response below about 60% or above about 140%; inactive means in between;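 further: Galphao activated as the GDP aluminium fluoride complex binding bead-coupled RGS8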
RGS-Gao: RGS4-Galphao interaction regulator (human) | hit rate 99% among 1,600 | RGS4–Galpha-o binding response, % at 10 µM | shares compounds with RGS16-Gao HTS | multiplexed bead flow cytometry, RGS–Galpha-o binding | AID 1504;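 further: fluorescently labeled Galpha-o bound to GDP with aluminium fluoride binding biotinylated RGS beads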
Avidin counter: counter-screen: compounds disrupting biotin binding to avidin beads | shares compounds with RGS16-Gao HTS | streptavidin beads, fluorescein-biotin binding, flow cytometry | inhibition, % at 10 µM | 1,700 tested, under 10 active;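 active means inhibition above 50%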;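 further: median green fluorescence of gated singlet beads compared with DMSO control wells; 0% = DMSO wells and 100% = complete loss of bead fluorescence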
RGS8-Gao single: confirmation of regulators of human RGS8-Galphao interaction; bead-based flow cytometry RGS8-Galphao binding, fluorescence; actives lie on both sides; shares compounds with RGS16-Gao HTS; hit rate 3% among 1,700; AID 1836; binding response (% of control), % at 10 µM; in the data active means binding response below about 72% or above about 130%; inactive means in between;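 further: Galphao activated as GDP AlF4 complex before binding bead RGS8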
RGS7-Gao single: RGS7-Galphao interaction regulation, single point confirmation; shares compounds with RGS16-Gao HTS; bead-based flow cytometry RGS7-Galphao binding; actives lie on both sides; response (percent of control binding), % at 10 µM; hit rate 7.8% among 1,700; AID 1837; in the data active means response below about 75% or above about 130%; inactive means in between;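 further: fluorescent Galphao activated with GDP and aluminum fluoride binding bead-coupled RGS7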
RGS16-Gao conf: confirmation of regulators of human RGS16-Galphao interaction. shares compounds with RGS16-Gao HTS. hit rate 4% among 1,700. bead-based flow cytometry, RGS16-Galphao binding; actives lie on both sides. AID 1838. response (% of control binding), % at 10 µM; in the data active means response below about 74% or above about 130%; inactive means in between;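 further: Galphao activated as the GDP aluminium fluoride complex binding bead-coupled RGS16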
RGS4-Gao single: RGS4-Galphao interaction regulation, single point confirmation | shares compounds with RGS16-Gao HTS | RGS4-Galphao binding, multiplexed bead flow cytometry; actives lie on both sides | binding response (% of control), % at 10 µM | hit rate 4% among 1,700 | AID 1840; in the data active means binding response below about 74% or above about 130%; inactive means in between
RGS19-Gao single: RGS19-Galphao interaction regulation, single point confirmation | shares compounds with RGS16-Gao HTS | response (percent of control binding), % at 10 µM | hit rate 5% among 1,700 | bead-based flow cytometry RGS19-Galphao binding; actives lie on both sides; in the data active means response below about 50% or above about 160%; inactive means in between;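 further: 100% = no compound control and 0% = blank background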
Starred values were filed as active, the others as inactive; i = inactive; u = inconclusive; x = no result given; + = active, no number; [ ] = another dose, or the depositor's remark. A selection: hits, their analogues and other compounds. The true share with any hit is near 1.2%. Unless noted, how the calls were made is not given here.

SMILES | GSH fluor | RGS16-Gao HTS | RGS4-Gao reg | Avidin fluor | RGS7-Gao reg | RGS8-Gao | RGS-Gao | Avidin counter | RGS8-Gao single | RGS7-Gao single | RGS16-Gao conf | RGS4-Gao single | RGS19-Gao single
CSc1nc2cc(Oc3cccc(Cl)c3Cl)c(Cl)cc2[nH]1 | 70 | 100 | 102 | 7 | 106 | 98 | x | x | x | x | x | x | x
CC(C)(C)NC(=O)NC(=O)COC(=O)c1cc[n+]([O-])cc1 | 22 | 232 | 126 | 207* | 212*[activator] | 121 | 126* | -1 | 100 | 96 | 101 | 99 | 103
Cc1ccc(N2C(=O)CC(NNc3nc4ccccc4s3)C2=O)cc1 (stereo not drawn) | 13 | i | 19* | -1 | 33* | 34* | x | 0 | 103 | 98 | 99 | 97 | 83
FC(F)(F)c1cccc(OCC2CNC(=S)O2)c1 (stereo not drawn) | x | 102 | 104 | 10 | u | 102 | x | x | x | x | x | x | x
NS(=O)(=O)c1ccc(-c2ccc(/C=C3\C(=O)Nc4cc(Cl)ccc43)o2)cc1 | 4 | 95 | 91 | 10 | 91 | 100 | x | x | x | x | x | x | x
Cc1ccc(C(=O)NCCCn2ccnc2)cc1[N+](=O)[O-] | 9 | 102 | 98 | 10 | 104 | 103 | x | x | x | x | x | x | x
COc1ccc(CCNC(=O)COC(=O)C23CC4CC(CC(Br)(C4)C2)C3)cc1 | 7 | 14* | 91 | 8 | 87 | 76 | 91* | 1 | 104 | 104 | 107 | 104 | 102
CCNc1ccc2noc3c2c1C(=O)c1ccccc1-3 | 14 | 43 | 47* | 7 | 46* | 55* | x | 0 | 69* | 63* | 66* | 69* | 116
NC(=NC1CCCCC1)c1ccc(Cl)cc1 | 14 | 101 | 117 | 42 | 195*[activator] | 90 | 117* | 2 | 103 | 97 | 102 | 101 | 118
CCNC(=O)NC(=O)C(C)OC(=O)CNS(=O)(=O)c1c(Cl)cc(Br)cc1Cl (stereo not drawn) | 12 | 103 | 104 | 12 | 100 | 103 | x | x | x | x | x | x | x
O=C1NCCN(Cc2ccc(Cl)c(F)c2)C1CC(=O)N1CCCCO1 (stereo not drawn) | 16 | 105 | 100 | 10 | 103 | 102 | x | x | x | x | x | x | x
COc1ccc(S(=O)(=O)Nc2cc(Sc3ncn[nH]3)c(O)c3ccccc23)cc1 | 28 | 11* | 72 | 2 | 77 | 61 | 72* | x | x | x | x | x | x
CCOC(=O)CN(c1ccccn1)S(=O)(=O)c1ccc(OC)cc1 | 16 | 100 | 106 | 7 | 105 | 101 | x | x | x | x | x | x | x
COc1ccc2nc(NC(=O)c3sc4nc(C)cc(C)c4c3N)sc2c1 | x | 107 | 102 | 8 | u | 106 | x | x | x | x | x | x | x
COCCN1C(=O)c2ccccc2C(C(=O)NCCCN2CCCC2)C1c1c[nH]c2ccccc12 (stereo not drawn) | 21 | 32 | 38* | 15 | 34* | 42* | x | 1 | 105 | 94 | 101 | 99 | 93
O=C(CCN1CCOCC1)NNC(=O)/C(=C/c1ccccc1)NC(=O)c1ccccc1 | 10 | 64 | 43* | 13 | 54 | 86 | x | 1 | 111 | 101 | 112 | 102 | 101
Cc1cc(S(=O)(=O)Nc2cc(C)c(O)c(C)c2)c(C)s1 | 30 | x | x | x | x | x | x | 2 | 99 | 94 | 96 | 100 | 73
O=C(N/N=C/c1ccc(O)cc1O)/C(=C/c1ccccc1)CCO | 10 | 97 | 98 | 12 | 99 | 97 | x | x | x | x | x | x | x
Cc1ccc(S(=O)(=O)/N=C2/C=C(Sc3ncn[nH]3)C(=O)c3ccccc32)cc1 | 8 | 15* | 87 | 6 | 79 | 64 | 87* | x | x | x | x | x | x
Oc1ccccc1-c1nc(/C=C/c2ccccc2)nn1-c1ccccc1 | 9 | 197*[activator] | 107 | 18 | 106 | 117 | 107* | 0 | 102 | 108 | 104 | 107 | 90
O=C(Cn1cnc2c(cnn2-c2ccccc2)c1=O)Nc1ccc(S(=O)(=O)N2CCOCC2)cc1 | 11 | 20* | 95 | 10 | 90 | 77 | 95* | 2 | 97 | 93 | 95 | 93 | 189*[activator]
Cc1nccnc1Sc1ccccc1 | x | 100 | 102 | 6 | u | 101 | x | x | x | x | x | x | x
O=C(Nc1ccc(Cl)cc1)Nc1cc([N+](=O)[O-])ccc1F | 9 | 103 | 98 | 4 | 98 | 101 | x | x | x | x | x | x | x
O=C(O)CC(=O)Nc1ccccc1C(=O)O | 31 | 97 | 97 | 12 | 94 | 98 | x | x | x | x | x | x | x
CCOc1ccccc1NC(=O)Nc1ccc(Br)cn1 | 24 | 101 | 100 | 11 | 100 | 101 | x | x | x | x | x | x | x
SMILES | GSH fluor | RGS16-Gao HTS | RGS4-Gao reg | Avidin fluor | RGS7-Gao reg | RGS8-Gao | RGS-Gao | Avidin counter | RGS8-Gao single | RGS7-Gao single | RGS16-Gao conf | RGS4-Gao single | RGS19-Gao single
Cc1nc(SCC(=O)O)c2oc3ccccc3c2n1 | 25 | 132 | 100 | 8 | 98 | 103 | x | x | x | x | x | x | x
Cc1cccn2c(=O)c(C=O)c(N3CCSCC3)nc12 | x | 96 | 95 | 8 | u | 99 | x | x | x | x | x | x | x
CCC1S/C(=N/N=C/c2ccco2)N(Cc2ccccc2)C1=O (stereo not drawn) | x | x | x | x | x | x | x | -1 | 101 | 105 | 101 | 102 | 118
C/C(=N\NC(=O)Cc1cccn1C)c1cccs1 | 21 | 27 | 34* | -2 | 31* | 30* | x | -1 | 102 | 104 | 102 | 104 | 106
CCc1nnc(NC(=O)c2cc(S(=O)(=O)N3CCOCC3)ccc2N2CCCCC2)s1 | 73 | +[activator] | +[activator] | 897* | +[activator] | 393*[activator] | x | 3 | 104 | 77 | 89 | 88 | 58
O=C(NCc1ccccc1Cl)c1ccc(-c2ccccc2)cc1 | 9 | 98 | 101 | 6 | 102 | 103 | x | x | x | x | x | x | x
CC1CCCCN1C(=O)Cn1cc(/C=C2/C(=O)Nc3ccccc32)c2ccccc21 (stereo not drawn) | 20 | 41 | 50* | 3 | 44* | 55* | x | 0 | 103 | 104 | 104 | 104 | 98
CCc1ccc(NC(=O)Cc2c(C(=O)O)n(C)c3ccccc23)cc1 | 21 | 98 | 100 | 10 | 102 | 103 | x | x | x | x | x | x | x
COc1ccc(-c2csc(NC(=O)c3ccc(OCC(=O)N4CCOCC4)c(OC)c3)n2)cc1OC | 6 | 18* | 97 | 8 | 93 | 81 | 97* | 1 | 100 | 100 | 102 | 102 | 96
